Compound activity deposited in PubChem BioAssay by National Center for Advancing Translational Sciences (NCATS).
Pf Dd2 inh: blocks in vitro growth of P. falciparum Dd2. 120,000 compounds, 4.3% hits. Potency, µM (doses to about 28.9 µM), for the others: at the highest dose activity, negative = inhibition, most hits filed as inhibitors. P. falciparum Dd2 growth, SYBR Green, 72 h; active means well fitted inhibition curve with a large enough effect;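 further: plate controls were DMSO vehicle for no effect and reference drug for full effect; nearly all actives have a fitted effect of over 65% in size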
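Infected erythrocytes (Dd2, 0.3% parasitemia, 2.5% hematocrit final) are added to compound in RPMI-1640/Albumax II medium, grown 72 h at 37C in low oxygen, then lysed with saponin/Triton-X containing SYBR Green and read by fluorescence.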
An asterisk follows results filed as active; i = inactive; [ ] = dose if it differs, or a comment. Only a selection was taken, and hits are over-represented in it overall. Potency means the concentration at half of the fitted maximal effect.

SMILES	Pf Dd2 inh
Cc1cn2nc(C(=O)NCCc3ccccc3)cc2c(N2CCCC2)n1	i
CCN1c2cc(C(=O)Nc3cccc(C)c3)ccc2C(=O)N2CCCCCC21 (centres undefined)	-15%
Cc1cccc(C)c1NC(=O)Cn1nc2n(c1=O)CCCCC2	2%
Cc1ccc([S+](=O)([O-])N2CCn3c(nn(-c4ccc(F)cc4)c3=O)C2)cc1	15%
CC(C)CCNC(=O)N1CCC(N2CC3CC(C2)[C@H]2CCCC(=O)N2C3)CC1 (some centres undefined)	3%
O=C1CCN(C(=O)C2(c3ccccc3)CC2)CCCCCCN1	-23%
CCOC(=O)C1=C(C)N=C2SC=C(CC(=O)NCC3CCCO3)N2C1c1ccc(Cl)cc1 (centres undefined)	2.2µM*
Cc1cc(Cn2cc3c4c(cccc42)[C@H](CC(C)C)N[C@H](C(=O)NCCN(C)C)C3)no1	7.9µM*
O=C(O)c1ccnc(-c2ccnc(NCCN3CCCCC3=O)n2)c1	-3%
Cc1ccc(C)c(NC(=O)CCc2nc(-c3ccc(C(C)(C)C)cc3)no2)c1	0%
Cc1cccc(C(=O)N2CCc3cc(CNS(=O)(=O)c4cccs4)ccc32)c1	i
O=C(Cc1ccc(F)cc1)N1CCC2(CC1)CC(N(Cc1ccccc1)C1CC1)CCO2 (centres undefined)	5.6µM*
Cc1cnc(C(=O)N2CCCN(S(=O)(=O)c3ccccc3)CCC(=O)NCC2)cn1	19%
O=C1COc2ccc(-c3ccsc3)nc2CN1Cc1ccc(C(F)(F)F)cc1	7.9µM*
Cc1ccc(O)c(NC(=O)COCc2cc(-c3ccco3)on2)c1	18%
CC(=O)N1CCC(N[C@H]2C[C@@H](Cc3cc(CN(C)Cc4ccccc4)on3)C2(C)C)CC1	-26%
Cc1ccc(NC(=O)c2c(C)nc3sc(C(=O)Nc4ccc(F)cc4)c(N)c3c2-c2ccc(C)o2)c(C)c1	3.5µM*
Cc1c(C(=O)NCc2cncn2CC(C)C)oc2c(F)cccc12	-28%
CCn1ccc2oc(C)c(C(=O)NCc3ccc(F)cc3Cl)c2c1=O	-6%
OCC1(CCOc2ccccc2)CCCN(c2ncnc3sccc23)C1 (centres undefined)	-22%
CCOC(=O)N1CCc2c(sc(NCc3cccs3)c2C(=O)Nc2cc(Cl)ccc2OC)C1	8.9µM*
COc1ccc(CN2Cc3cc(NC(=O)c4c(F)cccc4F)ccc3OCC2=O)c(OC)c1	i
CCn1ccc(C(=O)N2CCCC(c3noc(COc4ccccc4)n3)C2)n1 (centres undefined)	-77%
Cc1[nH]cnc1C(=O)N1CCC2(CC1)CC(C(=O)O)N(C(=O)C1CC1)C2 (centres undefined)	13%
C#CCn1c(=O)n(-c2cccc(Cl)c2C)c(=O)c2c3c(sc21)CN(C(C)=O)CC3	7%
SMILES	Pf Dd2 inh
CC1=C(C(=O)OC(C)C)C(c2cccs2)N2C(CC(=O)NC3CC3)=CSC2=N1 (centres undefined)	-18%
CC1(c2ccccc2)N(Cc2ccccc2F)C(=O)OC12CCN(C(=O)Cc1ccc(O)cc1)CC2 (centres undefined)	-6%
O=C(O)C1=NOC2CN([S+](=O)([O-])c3cccs3)CC12 (centres undefined)	31%
CC(Sc1nc(=O)cc(N)n1CCc1ccccc1)C(=O)Nc1ccccc1C#N (centres undefined)	11µM*
Cc1c(CC(=O)NC(C)C2CC2)c2c(n1Cc1ccccc1F)CCCC2=O (centres undefined)	10µM*
CCc1ccc(C(=O)N2CCC(Cc3nc(-c4cnccn4)no3)CC2)cc1	i
CC(C)N1C[C@H](O)C[C@H]1c1nnc2n1CCN(C(=O)CCc1nc3ccccc3s1)C2	6%
COc1ccc(C(=O)N2CCC3(C2)C(=NC2CCCCC2)NC(=O)N3c2cccc(OC)c2)cc1 (centres undefined)	32%
NC(=O)CN1CCC(C(=O)NCc2cc(-c3ccc(Cl)cc3)on2)CC1	i
CCOc1ccc2c(n1)CCN(C(=O)Cc1cccc(F)c1)C2	11%
O=C(CCC1N=C2c3ccccc3N=C(SCc3cccc(Cl)c3)N2C1=O)NCCc1ccccc1 (centres undefined)	38%
COC(=O)c1ccc(CSc2nc3c([nH]c4ccccc43)c(=O)n2-c2ccc(OC)cc2)o1	-10%
CCCCc1ncc(-c2nccn2Cc2noc(CC(C)C)n2)[nH]1	-29%
Cn1c(CO[C@H]2CN(C(=O)c3ccc(Cl)cc3)C[C@H]2F)nc2ccccc21	-6%[44.1 µM]
CC(C)c1noc(CN2CCCC(c3nccn3Cc3ccccc3)C2)n1 (centres undefined)	i
O=C(Nc1ccc([C@H]2OCC(=O)N(Cc3ccc(F)cc3)[C@@H]2CO)cc1)C1CC1	-10%[44.1 µM]
CNC(=O)[C@@H](c1ccccc1F)N1CCC[C@H]1C(=O)NC1CC1	i
COc1cccc(NC(=O)c2ccc3c(c2)CCN3S(C)(=O)=O)c1	21%
CN(Cc1ccc(-c2ccccc2)cc1)Cc1cccc(C(F)(F)F)c1	-6%
COc1ccc(C(=O)N[C@@H]2CCC[C@@H]2C(=O)NCc2cccnc2)cc1	12%
COc1ccc(Cn2c(C(=O)O)c(CNC3CCCCC3)c3ccc(C)cc32)cc1	-18%
COC[C@@H]1CN(C(=O)c2ccc(OC)c(F)c2)C[C@H]1C(N)=O	17%
COc1ccc(CNC(=O)CCCn2c(SCC(N)=O)nc3cc4c(cc3c2=O)OCO4)cc1	32%
O=C(c1nc(-c2ccc(F)cc2)c2cnccn12)N1CCCC1	6.3µM*
Cc1ccc(C(=O)N2CCn3c(nn(-c4ccc(C)cc4)c3=O)C2)cc1	-9%
SMILES	Pf Dd2 inh
COc1ccc(-n2nc(C)c([C@@H]3C=C[C@@H](NC(=O)NC4CCCCC4)C3)c2C)cc1	16µM*
CCN(C(=O)CCC(=O)NCCc1noc(-c2cccnc2)n1)c1ccccc1	-3%
COc1ccc(OC)c(CCNC(=O)c2cnn(-c3ccccc3Cl)c2C2CCN(C(=O)OC(C)(C)C)CC2)c1	7.9µM*
CN1CCOC[C@H]1c1ncc(-c2cccc(F)c2)[nH]1	0%[44.1 µM]
CCCCNC(=O)CCc1c(C)nc2c(c(C)nn2-c2ccccc2)c1C	-23%
O=C(CCc1nc(C2CCCN2C(=O)c2ccccc2)no1)Nc1ccc(F)cc1F (centres undefined)	0%
O=C(CN1CCN(c2ccc(Cl)cc2)CC1)Nc1ccc(Cl)c(C(F)(F)F)c1	25%
CCc1ccc2oc(C(=O)Nc3cccc(Cl)c3C)cc(=O)c2c1	70%
CCOc1ccccc1CN1CCC2(CCN(C(=O)c3ccc(OC)cc3)CC2)Oc2ccccc21	-20%
O=C(c1ccco1)N1CCC2(CC1)CC(N(Cc1ccc(F)cc1)C1CC1)CCO2 (centres undefined)	2.8µM*
COc1ccc(N2CCN(CCCNC(=O)Cn3c(-c4cccs4)cc4ccccc43)CC2)cc1	11µM*
CCC1c2nccn2CCCN1C(=O)Cn1c(=O)oc2ccccc21 (centres undefined)	13µM*
COC(=O)c1c(NC(=O)c2c(OC)cccc2OC)sc2c1CCCC2	18%
CCc1ccc(NC(=O)C2CCCN2S(=O)(=O)c2cccc3nsnc23)cc1 (centres undefined)	30%
Cc1nnc(NC(=O)NC2CCN(Cc3ccccc3)CC2)s1	-16%
c1ccc(-c2cnc3n2C[C@H](CNCc2nccs2)OC3)cc1	i
Cc1c(CN2CC[C@H]3CC[C@@H](C2)N3)c(=O)n(-c2ccccc2)n1C	-3%
CC(=O)c1ccc(NC(=O)N2C[C@@H]3C[C@H](C2)c2ccc(NS(=O)(=O)Cc4ccccc4)c(=O)n2C3)cc1	10%
